From PubChem BioAssay AID504652 (National Center for Advancing Translational Sciences (NCATS), 2011)
“And” between values parts separate entries of the source, which are not always exact repeats. Equal values may be shown once. About 11,000 (3.1%) of roughly 360,000 compounds were called active. The sample holds actives, similar compounds and a random draw of the others, so the mix is not that of the screen. No stated cut-off is given here; in the data, active means activity change below about -30%; inactive means the rest.

biological target: D(1A) dopamine receptor (Homo sapiens) (UniProt P21728); experiment: Antagonist of Human D 1 Dopamine Receptor: qHTS; conditions: HEK293 TREx D1 cells, calcium flux, dopamine EC80; at 10 µM; hits give low values
Method in brief: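 Using tetracycline-induced force-coupled D1 Hek293 cells and a calcium dye, signals were followed for 180 s after compound, then for 180 s after EC80 dopamine, to detect inhibitors.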
On the % scale 0 is the no-effect control and ±100 the full control effect.

D(1A) dopamine receptor (Homo sapiens), sequence (P21728 whole entry, looked up): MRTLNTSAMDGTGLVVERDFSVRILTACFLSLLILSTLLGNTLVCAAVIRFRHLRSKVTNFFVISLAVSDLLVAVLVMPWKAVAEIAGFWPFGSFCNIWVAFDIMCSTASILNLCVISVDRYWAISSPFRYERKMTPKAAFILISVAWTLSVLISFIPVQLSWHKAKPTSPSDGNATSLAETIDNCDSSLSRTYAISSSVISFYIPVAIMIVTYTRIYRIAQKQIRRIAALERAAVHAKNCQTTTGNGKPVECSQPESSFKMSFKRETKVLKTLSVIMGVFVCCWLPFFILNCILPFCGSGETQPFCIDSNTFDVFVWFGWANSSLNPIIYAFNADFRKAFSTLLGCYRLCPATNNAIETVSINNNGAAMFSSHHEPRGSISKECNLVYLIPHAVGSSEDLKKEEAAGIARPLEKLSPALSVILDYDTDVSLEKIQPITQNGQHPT

Activity change, negative = inhibition, inactive:
CN(c1ccc(O)cc1)c1nc(-c2cccnc2)cs1 1.14%
COc1ccccc1NC(=O)c1cc(C2CC2)nc2c1c(C)nn2-c1ccc(C)cc1 3.81%
Fc1ccc(-c2nn(-c3ccccc3Cl)c3c2cnc2ccccc23)cc1 15%
CCC(=O)Nc1ccc(S(=O)(=O)NCC2CCCO2)cc1 (centres undefined) -9.18%
COc1ccc(CCNc2ncnc3nc[nH]c23)cc1OC -23.9%
COc1cccc(CNS(=O)(=O)c2ccc3c(c2)CC(C)N3C(=O)C2CCC2)c1 (centres undefined) -10.7% and -1%
O=C(Cn1ncc2c3ccccc3n(Cc3ccccc3)c2c1=O)NC1CCCCCC1 -8.69%
CC(C)(C)n1nc2c(c1NC(=O)c1cc3ccccc3o1)CSC2 6.7%
C#CCOCCOCCOCCNc1nc(N2CCN(C(=O)CCCCCCCCCCNC(=O)[C@H]([C@@H](C)CC)n3cc(CCCCN=C(N)N)nn3)CC2)nc(N2CCN(C(=O)CCCCCCCCCCNC(=O)[C@H](CO)n3cc(CCCSC)nn3)CC2)n1 6.53%
Cc1ccc2nc(CNC(=O)c3ccccc3)[nH]c2c1 2.33%
Cc1ccc2c(=O)c(C(=O)c3ccc(Cl)cc3)cn(CC(=O)NC3CCCCC3)c2n1 -2.17%
C/C=C/C(=O)OCc1csc(CC(=O)Nc2ccccc2C)n1 -6.19%
CCOC(=O)C1=C(c2ccccc2)Nc2ncnn2C1c1ccc(Cl)cc1 (centres undefined) 6.82%
COC(=O)c1ccccc1NC(=O)Cn1c(=O)n(-c2cccc(C(F)(F)F)c2)c(=O)c2c(C)c(C)sc21 0.199%
Cc1ccc(N2CCN(S(=O)(=O)N(C)C)CC2)cc1Cl -16.4%
O=C(CSc1oc(-c2ccccc2)nc1S(=O)(=O)c1ccc(Br)cc1)NC1CCCCC1 8.79%
Cc1ccc(S(=O)(=O)NC(N)=NCCC[C@@H](NC(=O)CNC(=O)c2ccccc2)C(=O)Nc2cc(C(F)(F)F)ccc2Cl)cc1 4.94%
COc1cc(OC)c(NC(=O)c2c3c(nn2C)-c2ccccc2SC3)cc1Cl 2.27%
O=C(COc1ccccc1F)OCc1cc(=O)n2nc(C3CCCCC3)sc2n1 11%
Cc1ccc(NC(=O)CN2C(=O)CC(C)Sc3ccccc32)c(C)c1 (centres undefined) 5.35%
COc1ccc(CCNc2nc3c(-c4cccc(F)c4)nnn3c3ccccc23)cc1OC 1.83%
CCOc1ccccc1CNS(=O)(=O)c1cc(-c2cc(C)no2)ccc1C 50.5%
COc1ccc(CNC(=O)C2CCN(S(C)(=O)=O)CC2)cc1 -17.7%
CSc1nc(=O)c2c(n1C)NC(=O)CC2c1ccccc1OC(C)C (centres undefined) 2.77%
COc1ccc(OCCNC(=O)c2cc(C3CC3)nc3c2cnn3C(C)C)cc1 -8.1%
O=C(NCCCN1CCCC1=O)c1ccc(S(=O)(=O)Nc2ccccc2)cc1 4.25%
CCCCNc1ccc(-c2nc(-c3ccncc3)no2)cc1[N+](=O)[O-] 10.8%
O=C(CC(c1cccs1)N1Cc2ccccc2C1=O)Nc1ccc(F)c(F)c1 (centres undefined) -0.399%
CCCN(CCC)CCNC(=O)c1ccc2c(c1)NC(=O)C(CS(=O)(=O)Cc1cccc(Br)c1)N2 (centres undefined) -3.96%
COc1cccc(Cn2c(SCc3ccc(C(=O)N4CCC(C)CC4)cc3)nc3ccncc32)c1 -10.8%
O=S(=O)(c1ccc(Br)cc1)c1nnn2c1nc(NC1CCCCCC1)c1sccc12 4.84%
CS(=O)(=O)N1CCN(c2ccc(C(=O)NC3C4CC5CC(C4)CC3C5)cc2[N+](=O)[O-])CC1 (centres undefined) -9.31%
CC1CC1C(=O)OCC(=O)c1c(N)n(C)c(=O)n(C)c1=O (centres undefined) 5.53%
COc1ccc(NC(=O)N2CCCn3nc(C)cc32)cc1OC -22.3%
Cc1c(NC(=O)C(C)(C)C)cccc1-c1nc2ccccc2s1 0.443%
CC1=C(C(=O)OCC2CCCCC2)C(c2c(F)cccc2Cl)CC(=O)N1 (centres undefined) -8.23%
CCc1nnc(NC(=O)c2ccc(S(=O)(=O)NC3CCCCC3)cc2)s1 1.91%
CC1Cc2cc(S(=O)(=O)CCC(=O)NCc3ccc(Cl)cc3)ccc2N1C(=O)C1CC1 (centres undefined) -19.3%
CN1CCN(S(=O)(=O)c2ccc(NC(=O)C3CCCO3)cc2)CC1 (centres undefined) -2.7%
CN(C)Cc1ccccc1C1(O)c2ccccc2CSc2ccccc21 (centres undefined) -0.848%
COc1ccc(-c2nc(C)c(CCNC(=O)c3ccc(C(F)(F)F)cc3)s2)cc1OC -4.09%
Fc1ccc(CSc2nc(NCc3ccccc3)c3ccccc3n2)cc1 21.1%
C/C(=C/c1ccccc1)C(=O)N1CCN(c2ccccc2)CC1 -2.86%
Cc1cc(C)c2nc(N(CCN(C)C)C(=O)/C=C/c3cccs3)sc2c1 6.71%
O=C(CCC1N=C2c3ccccc3N=C(SCc3ccccc3F)N2C1=O)NCCc1ccccc1 (centres undefined) 14.5%
COc1cccc(CNS(=O)(=O)c2ccc3c(c2)N(C(C)=O)CCS3)c1 3.44%
Cc1cc(Cl)ccc1OCCCC(=O)NCc1ccccn1 -2.23%
CCc1cccc(NC(=O)Cn2nc(CC)n3c(cc4cc(C)ccc43)c2=O)c1 4.91%
Cc1oc(C)c2c(=O)cc(-c3ccc4c(c3)OCO4)cc(OC(=O)c3ccc(Cl)cc3)c12 -1.78%
COc1ccccc1C(=O)OCC(=O)NCCNC(=O)COC(=O)c1ccccc1OC 9.27%
COc1ccc(NC(=O)C2CCN(S(=O)(=O)c3ccc4[nH]c(=O)oc4c3)CC2)c(OC)c1 1.07%
Cc1c(C(=O)NCc2ccccc2Br)oc2ccc3c(c12)C(=O)CC(C)(C)O3 -29.9%
CC(=O)NC1=NN(C(C)=O)C(C)(c2ccc(Cl)s2)S1 (centres undefined) 2.68%
Cc1ccc(-c2nc(SCc3ccc(Br)cc3)n3[nH]c(=O)cc3n2)cc1 -5.43%
O=S(=O)(Nc1ccccc1Br)c1cccs1 11.5%
O=C(CSc1nnc(-c2c[nH]c3ccccc23)n1-c1ccc(F)cc1)NCc1ccco1 3.17%
Fc1ccccc1Oc1ncnc2c1oc1ccccc12 -11.6%
COc1ccccc1NC(=O)c1oc2ccccc2c1NC(=O)C(C)C -5.69%
O=C(CSc1ncn[nH]1)Nc1nc(-c2cccc([N+](=O)[O-])c2)cs1 -1.2%
CCOC(=O)c1ccc(NC(=O)CC2C(=O)N(c3ccccc3)C(=O)N2Cc2cccs2)cc1 (centres undefined) -10.5%
CSc1ccc(CCNC(=O)c2ccc3c(c2)nc2n3CCOC2)cc1 11.3%
COc1ccccc1-c1noc(-c2ccc(NCc3ccccc3)c([N+](=O)[O-])c2)n1 4.22%
CC1CCCN(c2csc3ccc(F)cc3c2=O)C1 (centres undefined) -8.32%
Cn1c(=O)c2c(nc(SCC(=O)Nc3ccc(F)cc3)n2Cc2ccc(Cl)cc2)n(C)c1=O -3.1%
CCc1ccccc1NC(=O)Cc1ccc(NC(=O)N2CCCCc3ccccc32)cc1 -2.99%
S=c1[nH]nc(NCCc2ccccc2)s1 0.618%
COc1cc(CCC(=O)Nc2ccncc2Cl)cc(OC)c1OC 1.11%
COc1ccc(S(=O)(=O)N2CCCC2)c(C)c1C -24.6%
O=C(CSc1nnc(-c2cccnc2)n1Cc1ccco1)c1ccc(Cl)c(Cl)c1 18.2%
O=C(CCCc1ccccc1)NCc1ccccc1 -7.61%
COc1ccc(C(=O)Nc2cccc(C(=O)OCc3cc(=O)n4c5c(sc4n3)CCCC5)c2)cc1 -2.93%

Activity change, negative = inhibition, active:
Cc1ccc(O)c(NC(=S)NC(=O)COc2ccc(Br)cc2)c1 -46.3%
Cc1ccc(-n2c(C)cc(/C=N/Nc3ccc([N+](=O)[O-])cn3)c2C)c(C)c1 -44.1%
CC1CCN(C(=O)c2cccc(S(=O)(=O)N3CCCc4ccccc43)c2)CC1 -43.6%
Nc1nc(NC(=O)/C=C/c2ccccc2)nn1-c1ccccc1 -60.9%
Cc1ccc2nc(COc3ccc(N(C)S(=O)(=O)c4ccccc4)cc3)cc(=O)n2c1 -32.1%
CN1CCN(c2ccc(NC(=O)COc3ccc(Cl)cc3Cl)cc2)CC1 -32%
COC(=O)[C@H](CC(C)C)NC(=O)N1CCCCC1C (some centres undefined) -78.1%
CCC(=O)N1CCc2cc(S(=O)(=O)NC(C(=O)N3CCc4ccccc4C3)C(C)C)ccc21 (centres undefined) -32.3%
N#Cc1ccc(OCCN2C(=O)NC3(CCSC3)C2=O)cc1 (centres undefined) -30.6%
C/C(=N\NC(=O)C1(C)CC1(Br)Br)c1ccc(C)cc1C (centres undefined) -58.1%
CCOc1ccc(Nc2nc3c(S(=O)(=O)c4cccc(Cl)c4)nnn3c3ccsc23)cc1 -38.1%
Cc1ccc(C)c(N2CCN(CCCNC(=O)Nc3ccc(Cl)cc3)CC2)c1 -58.4%
O=C1C=C(c2ccc(Cl)cc2)C(=O)N1Nc1ccccc1 -47.7%
CN(CC(=O)NCCc1ccccn1)S(=O)(=O)c1ccc(Cl)cc1 -32.4%
CCCCOc1ccc(CN2C(=O)C(=O)c3cc(Br)cc(C)c32)cc1OC -30.4%
O=C(c1ccc(F)cc1)n1cc(C(=S)N2CCOCC2)c2ccccc21 -30.2%
COc1cc(CN(C(=O)c2ccccc2Br)c2ccccn2)cc(OC)c1OC -66.6%
N#Cc1nc(-c2ccc(OCc3ccccc3)cc2)oc1NCCCN1CCOCC1 -46.5%
